Results as given in PubChem BioAssay AID2782 (National Center for Advancing Translational Sciences (NCATS), 2010).
Records with an inconclusive call do not appear. Where a call stands in place of a potency, no number is given. Active and inactive are the calls of the source. The call rests on the fitted dose curve; in most records, active means well fitted inhibition curve with a large enough effect in the polarisation, with a control signal flat (not every such curve was filed as active); inconclusive means small, poorly fitted or top-dose-only effect, or effect the other way, or a change in a side signal; inactive means no such curve, though single readings can be large or run the other way; the % refers to the polarisation.

Experiment: Confirmation of Inhibitors Targeting the Menin-MLL Interaction in MLL Related Leukemias: Competition With Texas Red Labeled MLL-derived Mutant Peptide
Details: fluorescence polarization, Texas Red MLL peptide displacement; series mostly up to 94.6 µM
From the text: qHTS Assay for Inhibitors Targeting the Menin-MLL Interaction in MLL Related Leukemias
NIH Chemical Genomics Center [NCGC]
NIH Molecular Libraries Probe Centers Network [MLPCN]
Assay Submitter (PI): Jolanta Grembecka, Tomasz Cierpicki, University of Virginia
Translocations of the MLL (Mixed Lineage Leukemia) gene are frequently found in human leukemias affecting both children and adults. Fusion of MLL to one of more than 60 genes results in generation of oncogenic proteins upregulating Hox genes, which are vital to blood cell development. Patients harboring fusion of the MLL gene suffer from aggressive leukemias and respond poorly to available therapies. All of the oncogenic fusion proteins have a preserved N-terminal fragment of MLL that has been identified to interact with menin. It has been recently discovered that association with menin is critical to the leukemogenic activity of the MLL fusion oncoproteins. Selective targeting of the menin-MLL interaction could provide an attractive therapeutic approach to develop novel drugs for MLL-related leukemias. Small molecules blocking the menin-MLL interaction should reverse the oncogenic potential of MLL fusion proteins.
We have developed and optimized a fluorescence polarization-based assay for the identification of Menin-MLL inhibitors. The assay was run employing two different MLL-derived peptides. The present assay uses a 12 amino acid peptide labeled with fluorescein at its N-terminus. This peptide consists of the menin high affinity binding motif from MLL and is potently bound by menin. Another peptide with a mutated sequence, labeled with Texas Red, was used in parallel as a less stringent screen for inhibitors.
The present assay was run to confirm the activity of hits from the primary screen using the peptide with a mutated sequence, labeled with Texas Red.
The Menin protein, the MLL-wild type (w.t.) derived peptide (N-terminal 12 amino acids), the MLL-derived peptide labeled with Texas Red and the MLL-w.t. peptide labeled with Fluorescein were kindly supplied by laboratory of Dr. Jolanta Grembecka, University of Virginia. All protein and peptide solutions were stored in single use aliquots at -80C. The Eu3+ Cyrptate-conjugated mouse monoclonal antibody anti-6 Histidine (Eu3+-AB) and the Streptavidin-XL665 conjugate (XL665) were purchased from Cisbio International (Bedford, MA). All antibody and XL665 conjugate solution stocks were stored in single use aliquots at -20C. The Buffer components for all assays were purchased from Sigma-Aldrich (St. Louis, MO) and Invitrogen (Carlsbad, CA).
1. FP reaction buffer: 50 mM Tris-HCl pH 7.5, 50 mM NaCl, 1mM DTT.
Before use, 0.05% BSA is added.
2. Menin protein, MLL-w.t. labeled with fluorescein, MLL-mutant peptide labeled with texas red.
Stored in singe use aliquots at -80C.
3. MLL-w.t. unlabeled peptide as positive control: 10 uM final in FP buffer.
1. Prepare Menin at 200 nM, MLL-w.t.-fluorescein at 25 nM, and MLL-mutant-texas red at 50 nM mixture in FP buffer.
2. Prepare Menin at 200 nM, MLL-w.t.-fluorescein at 25 nM, MLL-mutant-texas red at 50 nM, and 10 uM MLL-w.t. unlabeled mixture in FP buffer.
3. Prepare MLL-w.t.-fluorescein at 25 nM and MLL-mutant-texas red at 50 nM mixture in FP buffer.
3. Dispense 4 ul per well of reagent in step 1 in columns 2, 4 - 48 in a black 1536 well plate, dispense 4 ul per well of reagents from steps 2 and 3 in columns 1 and 3 respectively. Incubate plate at ambient for 15 minutes.
4. Transfer 23 nl per well of compound to plate and incubate at ambient for 1 hr.
5. Read fluorescence polarization for each label using the PerkinElmer Envision.
Envision protocol for fluorescein: FITC FP Dual Enh Mirror, Excitation filter 480, Emission filter (1) P-pol 535, Emission filter (2) S-pol 535
Envision protocol for texas red: FP Dual Enh Mirror, Excitation filter 555, Emission filter (1) P-pol 632, Emission filter (2) S-pol 632
Potency means the concentration at half of the fitted maximal effect.

Compound | Potency
CN(C)/C=C(/C(=O)c1ccc(Cl)cc1)S(=O)(=O)c1ccc(Cl)cc1 | inactive
CCc1cc2c(N3CCN(c4nnc(CC)s4)CC3)ncnc2s1 | 11.2 µM (active)
CC(=O)Nc1ccc(-c2cc3ccccc3o2)cc1 | inactive
CCOC(=O)C1CCN(CC(O)COCc2ccccc2)CC1 (stereo not given) | inactive
c1cc(CN2CCCNCCNCCCNCC2)ccc1CN1CCCNCCNCCCNCC1 | 22.4 µM (active)
CN(C)c1ccc(N=Nc2ccc(C(=O)O)cc2)cc1 | 141 µM (active)
O=C(C1CCCN(Cc2cccc(Cl)c2)C1)N1CCCCC1 (stereo not given) | inactive
COc1cc2c(cc1NC(=S)NC(=O)c1c(OC)cccc1OC)oc1ccccc12 | 11.2 µM (active)
CCOc1ccc(-c2nn(-c3ccccc3)cc2/C=C2\SC(N)=NC2=O)cc1C | inactive
O=C(/C=C/c1ccccc1)Nc1nnc(SCC(=O)c2ccc3ccccc3c2)s1 | 17.8 µM (active)
COc1ccc(N(C(=O)c2ccncc2)S(=O)(=O)c2ccc(Cl)cc2)cc1 | inactive
C=C(C)CNC(=S)Nc1cccc2cnccc12 | inactive
O=C(Nc1cc(Br)ccc1O)c1cc(-c2ccccc2)on1 | 20 µM (active)
CCOC(=O)Cn1cnc2scc(-c3ccc(C)c(C)c3)c2c1=O | inactive
c1ccc2c(c1)nc(N1CCOCC1)c1c3ccccc3[nH]c21 | inactive
O=S(=O)(NCCc1c[nH]c2ccccc12)c1ccccc1 | inactive
CCc1ccc(CNC(=O)CCS(=O)(=O)Cc2ccccc2F)cc1 | inactive
CNC[C@H](CC1CCCCC1)NC[C@H](Cc1ccccc1)NCCC12CC3CC(CC(C3)C1)C2 | 63.1 µM (active)
CCOC(=O)c1cnc2ccc(OCC)cc2c1N1CCN(C)CC1 | 31.7 µM (active)
Cn1c(=O)n(C)c2cc3[nH]cnc3cc21 | inactive

Compound | Potency
O=C(Nc1ccc(F)c(Cl)c1)c1cc(-c2ccco2)on1 | 31.7 µM (active)
Nc1cccc2c1C(=O)N(C(=O)c1ccco1)C2=O | inactive
N#CC1=C(N)OC2=C(C(=O)CC(c3ccco3)C2)C1c1ccc(OCc2c(F)cccc2Cl)cc1 (stereo not given) | inactive
O=C(c1cc(F)c(F)cc1Cl)N1CCN(c2ncccn2)CC1 | inactive
O=[N+]([O-])CC(c1ccccc1)P(=O)(c1ccccc1)c1ccccc1 (stereo not given) | inactive
CCc1cc2c(N3CCN(C(=O)c4ccco4)CC3)ncnc2s1 | 35.5 µM (active)
Cc1nn(-c2ccccc2)c2nc(N)c(C(N)=O)cc12 | inactive
CCC(C)C1NC(=O)C(CCNCS(=O)(=O)O)NC(=O)C(NC(=O)C(CCNCS(=O)(=O)O)NC(=O)C(NC(=O)C(CCNCS(=O)(=O)O)NC(=O)CCCCC(C)C)C(C)O)CCNC(=O)C(C(C)O)NC(=O)C(CCNCS(=O)(=O)O)NC(=O)C(CCNCS(=O)(=O)O)NC(=O)C(C(C)CC)NC1=O (stereo not given) | inactive
Cc1ccc(C)n1-c1ccc(N(C)C)cc1 | inactive
COc1ccccc1C(=O)Nc1ccnn1C1CCN(CC2CC=CCC2)CC1 (stereo not given) | 126 µM (active)
COc1cccc(NC(=O)N2CCCc3ccccc32)c1 | inactive
CCC(C)CCCCC(=O)NC(CCN)C(=O)NC(C(=O)NC(CCN)C(=O)NC1CCNC(=O)C(C(C)O)NC(=O)C(CCN)NC(=O)C(CCN)NC(=O)C(CC(C)C)NC(=O)C(Cc2ccccc2)NC(=O)C(CCN)NC1=O)C(C)O (stereo not given) | 7.08 µM (active)
CCOC(=O)N1CCN(Cc2nnc(-c3ccccc3C)o2)CC1 | inactive
CCOc1cc(CNCCc2ccc(S(N)(=O)=O)cc2)ccc1OCc1ccccc1 | 70.8 µM (active)
CCOc1cc(C(c2c(C)[nH][nH]c2=O)c2c(C)[nH][nH]c2=O)cc(Br)c1OC | inactive
COc1ccccc1C(=O)Nc1ccccc1SC(=O)c1ccccc1OC | inactive
O=C1NC(=S)N/C1=C/c1ccc2ccccc2c1 | inactive
CCn1cnc2c1c(=O)n(CC(=O)O)c(=O)n2Cc1ccccc1 | inactive
Cc1cc(N/N=C/c2ccc(O)cc2)c2cccc(C)c2n1 | 71 µM (active)
Cc1ccc(C2=NN(C(=O)c3ccccc3F)C(c3ccccc3F)C2)cc1 (stereo not given) | inactive
